In PubChem BioAssay AID504652 (National Center for Advancing Translational Sciences (NCATS), 2011):
The campaign covered roughly 360,000 compounds. About 11,000 (3.1%) were called active. No stated cut-off is given here; in the data, active means activity change below about -30%; inactive means the rest. The entries come from a sample that favours actives as a whole.

These compounds were tested against D(1A) dopamine receptor (Homo sapiens) (UniProt P21728) (assay: Antagonist of Human D 1 Dopamine Receptor: qHTS). Details: HEK293 TREx D1 cells, calcium flux, dopamine EC80; at 10 µM; active compounds read low.
Chain of D(1A) dopamine receptor (Homo sapiens) (P21728 whole entry, looked up): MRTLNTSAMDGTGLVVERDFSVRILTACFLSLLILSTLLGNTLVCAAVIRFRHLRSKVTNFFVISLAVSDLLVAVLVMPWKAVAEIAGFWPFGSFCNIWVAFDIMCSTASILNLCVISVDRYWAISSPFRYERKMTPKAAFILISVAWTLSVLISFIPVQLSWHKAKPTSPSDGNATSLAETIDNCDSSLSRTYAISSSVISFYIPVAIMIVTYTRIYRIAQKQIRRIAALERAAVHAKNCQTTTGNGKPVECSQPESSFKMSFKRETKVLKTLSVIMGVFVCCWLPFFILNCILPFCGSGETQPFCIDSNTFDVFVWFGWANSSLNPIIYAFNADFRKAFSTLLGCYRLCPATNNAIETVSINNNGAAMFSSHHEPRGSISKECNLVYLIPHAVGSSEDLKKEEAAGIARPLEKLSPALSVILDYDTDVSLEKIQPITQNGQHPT
Text: Dopamine receptors (DARs) are involved in the etiology and/or therapy of a number of neuropsychiatric and endocrine disorders. For instance, all receptor-based antiparkinsonian drugs work via stimulating the […] DAR subtype whereas all FDA-approved antipsychotic agents are antagonists of this receptor. […] There are three different types of allosteric modulators that we are seeking, two of which will stimulate or augment receptor signaling, allosteric agonists and potentiators, while the third, allosteric antagonists, will attenuate receptor signaling. The present primary screening assay measures compound antagonism after an EC80 addition of dopamine by tracking calcium flux in a […], inducible Hek293 Trex D1 cell line. NIH Chemical Genomics Center [NCGC] NIH Molecular Libraries Probe Centers Network [MLPCN] MLPCN Grant: NS064831-01 Assay Submitter (PI): David Sibley
Freshly passaged cells are plated in 1536 well black, clear bottom plates at a density of 4000 cells/well in 3 ul of complete media containing 1x tetracycline inducer. After an overnight incubation at 30 C in 5% CO2, cells are loaded with 2 ul of the no wash Calcium Assay Kit (ABD Bioquest) and incubated at room temperature for 30 to 90 minutes. Agonist read: A 10 cycle (1 second/cycle) baseline measurement is taken and then the FDSS online 1536 pintool delivers 23 nl of compound library (as well as dopamine controls) to the plate. The plate is measured for kinetically at 1 cycle/sec for 180 seconds. Following the 180 second read, 1 ul of an EC80 (negative modulation assay) is delivered by an onboard pipette head. Measurements are taken kinetically for an additional 180 seconds.
On the % scale 0 is the no-effect control and ±100 the full control effect.

Activity change, negative = inhibition, inactive:
COc1cc2ccccc2cc1C(=O)Nc1cccc(-c2nc3ccccc3o2)c1 -19.2%
CCCCOc1ccc(Cn2c(=O)oc3ccc(C)cc32)cc1OC -3.29%
CC1=C(c2ccc(Cl)cc2)S(=O)(=O)N=C1N1CCN(c2cc(C)ccc2C)CC1 3.21%
CC(C)N(Cc1nnc(-c2ccc(Cl)cc2)o1)C(=O)C1=COCCO1 2.43%
CCN(CC)CCN(C(=O)c1cc(Cl)sc1Cl)c1nc2cc3c(cc2s1)OCO3 -2.46%
Nc1ccc(C(=O)N2CCN(S(=O)(=O)c3ccc(Cl)cc3)CC2)cc1[N+](=O)[O-] -1.4%
CCOC(=O)c1nnn2c3ccccc3c(=O)n(C)c12 -10.2%
CCCN(CCC)C(=O)C1CCCN(c2ncnc3c2nc2n3CCCCC2)C1 (configuration not stated) 11.5%
COc1ccc(Nc2ncc3c(n2)CCN(C(=O)OC(C)(C)C)C3)cc1 -16.1%
Cc1nc(NNC(=O)c2ccccc2)cc(-c2ccccc2)n1 -10.3%
Cc1cccc(C(=O)N2c3nc(-c4ccco4)nn3C3(CCCCC3)[C@@H]3CCCC[C@@H]32)c1 4.44%
CCc1ccc(CN(Cc2ccco2)C(=O)c2ccccc2Cl)cc1 -13.4%
COC(=O)c1c(NC(=O)C(C)Oc2ccc(Cl)c(C)c2)sc(C)c1C (configuration not stated) 14.5%
COc1ccc(Cn2ccnc2SCC(=O)Nc2ccc3c(c2)OCO3)cc1 3.36%
O=C(NCc1ccc(Cl)cc1)c1ccc2c(c1)nnn2C1CCCC1 -8.94%
COc1ccc(-n2cc(-c3ccccc3)c3c(=S)nc[nH]c32)cc1 -0.706%
CNS(=O)(=O)c1cccc(C(=O)NCC2CCCCC2)c1 15.5%
NS(=O)(=O)c1ccc(CCNC(=S)Nc2ccc(S(N)(=O)=O)cc2)cc1 -10.1%
COc1cccc(CNC(=O)C(=O)NCC(c2cccs2)S(=O)(=O)c2ccccc2)c1 (configuration not stated) 10.2%
Cc1ccc(NC(=O)CCCNC(=O)c2ccc(Cl)cc2)cc1S(=O)(=O)N1CCCCC1 35.4%
Clc1ccc(-c2cc(COc3ccccc3)no2)cc1Cl 1.76%
Cc1ccc2[nH]cc(CCNC(=O)c3ccc([N+](=O)[O-])cc3)c2c1 -29.3%
CCOC(=O)c1ccc(NC(=O)C2CCN(S(=O)(=O)c3ccc4c(c3)CCCC(=O)N4)CC2)cc1 2.67%
COc1cccc(C(=O)NCc2ccc3c(c2)CCN3C(=O)c2ccncc2)c1 -7.86%
COc1cccc(N2C(=O)CN(Cc3ccccc3)C2=S)c1 1.81%
Cc1ccc2nc(N3CCN(c4cccc(Cl)c4)CC3)c3nnnn3c2c1 -5.5%
O=C(NC1(C(F)(F)F)N=C(c2ccccc2)N(C2CCCCC2)C1=O)c1ccccc1F (configuration not stated) -5.87%
CSc1cccc(NC(=O)CN2C(=O)CCc3cc(S(=O)(=O)N4CCCCC4)ccc32)c1 -0.775%
O=C(O)C1CCCN1S(=O)(=O)c1ccc(Br)cc1 (configuration not stated) -19.4%
N#C/C(=C\c1cccc(F)c1)c1nc(-c2cc3c(ccc4ccccc43)oc2=O)cs1 -2.97%
O=C(CSc1ncc(CO)n1Cc1ccc(Cl)cc1)NCc1ccc(F)cc1 -8.7%
COc1ccccc1NC(=O)[C@H](COCc1ccccc1)NC(=O)OC(C)(C)C -13.2%
Cc1cccc(C)c1NC(=O)c1ccc(CN2CCc3ccccc3C2)cc1 -14.8%
CC(=O)c1ccc(N2CCN(C3C(=O)c4ccccc4N3C(C)=O)CC2)cc1 (configuration not stated) 3.13%
O=C(CSc1nccn1C1CCCC1)Nc1cc(C(F)(F)F)ccc1Cl -16%
CCOc1ccc(C(=O)c2cn(Cc3ccc(F)cc3)c3ccc(F)cc3c2=O)cc1 -1.13%
O=C(CSc1ccc(-c2ccccc2)nn1)NCC1CCCO1 (configuration not stated) 5.37%
O=Cc1c(Nc2ccccc2Cl)nc2ccccn2c1=O 9.2%
Cc1oc(C)c(C(=O)NCCCC(=O)O)c1C(=O)NCCCC(=O)O 1.94%
CC(=O)NC1=NN(C(C)=O)C(C)(c2ccc(C)cc2)S1 (configuration not stated) 22.7%
CCOC(=O)NNc1cc(C(F)(F)F)ccn1 -4.5%
CCOC(=O)c1ccc(NC2=CC(c3ccc(OCC)cc3)N(c3ccc(C(=O)OCC)cc3)C2=O)cc1 (configuration not stated) -6.51%
CC(C)OCCCn1c(SCC(=O)c2ccccc2)nc2c(sc3ccccc32)c1=O 4.36%
COc1ccccc1N1CCN(c2ccc(=O)n(CC(=O)NCc3ccc(OC(C)C)cc3)n2)CC1 23.5%
CCOC(=O)c1scc(-c2ccccc2)c1S(=O)(=O)Nc1ccccc1F -3.82%
CC1CN(CCOc2ccccc2[N+](=O)[O-])CC(C)O1 (configuration not stated) -11.6%
Cc1ccc(C)c(S(=O)(=O)N2CCN(C(=O)Nc3ccccc3)CC2)c1 -15%
COc1ccc(Cl)cc1C(=O)OCC(=O)NCc1cccs1 -19.7%
Cc1ccc(Cl)cc1NC(=S)N(CCN(C)C)Cc1cccs1 -0.901%
O=C(NC1CCCCC1)c1ccc(CNc2c(N3CCOCC3)c(=O)c2=O)cc1 11.4%
COc1ccc(-c2nc(C)c(CCNC(=O)c3ccc(C(F)(F)F)cc3)s2)cc1OC -4.09%
COc1ccc(NC(=O)CCN2CCN(CCO)CC2)cc1 -14%
Cc1cccc(C)c1-n1ncc(C(=O)NCCCN2CCCCC2)c1C1CCN(C(=O)OC(C)(C)C)CC1 40.2%
O=C(NCC(c1ccc2c(c1)OCO2)N1CCN(c2ccccc2)CC1)C(=O)Nc1ccccc1F (configuration not stated) 4.02%
O=C(c1cnn(-c2ccc(F)cc2)c1-n1cccc1)N1CCN(c2ccc(F)cc2)CC1 1.87%
O=C(NCCc1ccccc1)c1cnc2sc(N3CCCC3)nn2c1=O 8.92%
O=[N+]([O-])c1ccccc1NCc1ccc(Cl)cc1 -2.99%
COc1ccc(S(=O)(=O)Nc2cccc3cccnc23)c(N)c1 8.2%
CN(CC(=O)Nc1ccccc1F)S(=O)(=O)c1ccc2c(c1)c(=O)n(C)c(=O)n2C 8.37%
COc1ccc(S(=O)(=O)c2cn(C)c3cc(N4CCCCC4)c(F)cc3c2=O)cc1 -5.11%
COc1ccc(N2CCN(S(=O)(=O)c3ccc4c(c3)N(C(C)=O)CCO4)CC2)cc1 -18%
COc1cc(C(=O)Nc2ccc(OCc3cc(=O)n4cc(C)sc4n3)cc2)cc(OC)c1OC -16.6%
Cc1ccsc1CN(C(=O)c1oc2ccc(Br)cc2c1C)C1CCS(=O)(=O)C1 (configuration not stated) -12.9%
Cc1cccc(-n2ncc(C(=O)N3CCc4ccccc4C3)c2C2CCN(C(=O)OC(C)(C)C)CC2)c1 7.17%
Cc1nc(N2CCOCC2)sc1C(=O)NN 7.42%
CSc1ccc(C2C(C(=O)Nc3ccccc3)=C(C)Nc3nc4ccccc4n32)cc1 (configuration not stated) 3.8%
COC(=O)c1sccc1NC(=O)CCC1CCCC1 1.13%
Cc1ccc(N2CCN(c3ccc([N+](=O)[O-])cn3)CC2)c(C)c1 8.06%
CCOC(=O)c1ccc2[nH]c3c(c2c1)CCCC3NC=O (configuration not stated) -2.15%
COC(=O)COc1cccc2c(=O)n(CC(=O)NCCc3ccc(OC)c(OC)c3)ccc12 19.9%
COc1cccc(CNC(=O)C2CCN(S(=O)(=O)c3ccc4c(ccn4C)c3)CC2)c1 -13.2%
O=C(Cn1c(=O)n(Cc2ccccc2)c(=O)c2sc3ccccc3c21)Nc1ccccc1F 0.434%
Cc1ccc(N=C2NC(=O)/C(=C/C=C/c3ccco3)S2)cc1C -15.5%
CC(CCCc1ccccc1)NC(=O)c1nn(-c2ccc(Cl)cc2)nc1CO (configuration not stated) 3.03%

Activity change, negative = inhibition, active:
O=S(=O)(NCCCN1CCOCC1)c1ccc(F)c(Cl)c1 -34.6%
CCCCC(=O)NNC(=S)NC(=O)C(c1ccccc1)c1ccccc1 -50.5%
CN(C)CCCn1c(-c2ccc(Cl)cc2)csc1=Nc1ccccc1 -34.7%
N#C/C(=C\N1CCOCC1)S(=O)(=O)c1ccc(Cl)cc1 -41.8%
COc1ccccc1C(C)NC(=O)Cc1ccsc1 (configuration not stated) -36.8%
Cc1ccccc1S(=O)(=O)N1[C@@H](c2cccc(Cl)c2)C(C(=O)O)=CC[C@H]1c1ccc(Cl)cc1 -39.7%
COc1cc(COCC(O)CN2CCN(Cc3ccc4c(c3)OCO4)CC2)cc(OC)c1OC (configuration not stated) -31.1%
CC(C)(C)C(=O)/C(C#N)=C/c1ccc(O)cc1 -33.6%
CN1CCN(C2=NCCO2)CC1 -33%
Cc1ccc(NC(=O)CN2CCc3ccccc3C2)cc1C -59.1%
O=C1C=C(c2cccc(Cl)c2)C[C@@H](c2ccc(F)cc2)C1 -32%
COCC(C)NS(=O)(=O)c1ccc(N2CCCCS2(=O)=O)cc1 (configuration not stated) -32.2%
Cc1cccc(N2CCN(S(=O)(=O)c3ccc(-c4cc(C)no4)s3)CC2C)c1 (configuration not stated) -39.9%
Cc1ccc(-c2cc(C(F)(F)F)c(C#N)c(SCC(=O)Nc3ccccc3)n2)cc1 -36.2%
COc1ccc(NC(=O)C2=CC(c3ccc(OC)c(OC)c3)=NS(=O)(=O)N2C)cc1 -44.8%
CN(C)c1cc(-c2ccc(F)cc2)oc(=O)c1Cl -37.9%
Cc1ccc(NS(=O)(=O)c2ccc(-c3coc(C)n3)cc2)c(C)c1 -39.4%
O=C(O)CS/C(=C\c1ccc(F)cc1)c1nc2ccccc2s1 -33.3%
